# Reference: the supplement of paper PMC10849652
# Targets with a hit are over-represented here; the source holds about 8,800 in all. About 0.5% of all pairs of compound and target were hits. Unmarked numbers belong to inactive results.
# Assays:
# Assay in all cases: log2 fold change, soluble protein after heating vs DMSO (PISA); higher = thermal stabilisation; K562 lysate, 10 uM; active = over 0.2 and 3.5 SD of the protein, either way, in both replicates (recomputed)
# erlotinib = compound: C#Cc1cccc(Nc2ncnc3cc(OCCOC)c(OCCOC)cc23)c1 [erlotinib]
# Outline: (§1)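 Values give the log-two fold change in thermal stability against solvent controls, from duplicates. Crude K562 extract at 1 mg/mL protein, made by dounce homogenisation in PBS pH 7.4 with 1 mM MgCl2, was treated with 10 μM compound for 30 min. After 3 min heating across 48°C-58°C, aliquots were pooled, adjusted to 0.5% NP-40 at 4°C and centrifuged at 21,000xg for 90 min. The supernatant was measured by TMTpro 16plex LC-MS/MS with channel sums equalised.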
# [1] = compound: C/C(=N\NC(=O)C1=CC(=CC=C1)S(=O)(=O)N2CCOCC2)/C3=C(C=CC(=C3)Cl)O
# Outline: as §1
# [2] = compound: C1=CC(=CC=C1C2=NC3=C(N2)C=C(C=C3)C(=O)N)OC4=CC=C(C=C4)Cl
# Outline: as §1
# [3] = compound: C1=CC2=C(C=CC(=C2)/C=C\3/C(=O)NC(=NCC4=CC=CS4)S3)N=C1
# Outline: as §1
# [4] = compound: C1=CC2=NC=CN=C2C=C1/C=C/3\C(=O)NC(=O)S3
# Outline: as §1
# [5] = compound: C1=CC=C(C=C1)C2=NC(=C(N2)C3=CC=NC=C3)C4=CC(=C(C=C4)Cl)O
# Outline: as §1
# [6] = compound: C1=CC=C2C(=C1)C3=NNC4=CC=CC(=C43)C2=O
# Outline: as §1
# [7] = compound: C1CCN(C1)C(=O)NC2=CC=CC(=C2)NC3=NC=C(C(=N3)NCCC4=CN=CN4)Br
# Outline: as §1
# [8] = compound: C1CN(CCC1(CC2=CC=C(C=C2)Cl)N)C3=NC=NC4=C3C=CN4
# Outline: as §1
# IRAK-1-4 Inhibitor I = compound: C1COCCN1CCN2C3=CC=CC=C3N=C2NC(=O)C4=CC(=CC=C4)[N+](=O)[O-] [IRAK-1-4 Inhibitor I]
# Outline: as §1
# ibrutinib = compound: C=CC(=O)N1CCC[C@@H](n2nc(-c3ccc(Oc4ccccc4)cc3)c3c(N)ncnc32)C1 [ibrutinib]
# Outline: as §1
# [9] = compound: CC(=O)c1cnc2ccc(-c3cc(Cl)c(O)c(Cl)c3)nc2c1N[C@H]1CC[C@H](CN(C)C)CC1
# Outline: as §1
# ralimetinib = compound: CC(C)(C)Cn1c(N)nc2ccc(-c3[nH]c(C(C)(C)C)nc3-c3ccc(F)cc3)nc21 [ralimetinib]
# Outline: as §1
# [10] = compound: CC(C)(O)CC(=O)NCCn1ccc2ncnc(Nc3ccc(Oc4cccc(C(F)(F)F)c4)c(Cl)c3)c21
# Outline: as §1
# [11] = compound: CC(C)C1=C2N=C(C=C(N2N=C1)NCC3=CC=CC=C3)NCCCCCCN
# Outline: as §1
# [12] = compound: CC1=C(C(CC(=O)N1)C2=CC=C(C=C2)C(F)(F)F)C(=O)NC3=C(C=C4C(=C3)C=NN4)F
# Outline: as §1
# [13] = compound: CC1=C(C2=C(C=C1)C(=O)C3=CC=CC=C3N2CCCN)C
# Outline: as §1
# [14] = compound: CC1=C(C=C(C=C1)NC(=O)C2=CC(=CC=C2)C(C)(C)C#N)NC3=CC4=C(C=C3)N=CN(C4=O)C
# Outline: as §1
# [15] = compound: CC1=C(C=C(C=C1)NC(=O)C2=CC(=CC=C2)N(C)C)NC(=O)C3=CC=C(C=C3)O
# Outline: as §1
# [16] = compound: CC1=CC=C(C=C1)SC2=C3C=C(SC3=CN=C2)C(=O)N
# Outline: as §1
# Sequence of UniProt O00258 (O00258 whole entry, looked up): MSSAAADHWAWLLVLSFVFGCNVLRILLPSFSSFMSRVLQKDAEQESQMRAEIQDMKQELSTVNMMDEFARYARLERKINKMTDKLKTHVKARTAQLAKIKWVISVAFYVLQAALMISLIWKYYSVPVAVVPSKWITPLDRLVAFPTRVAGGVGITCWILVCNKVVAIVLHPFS
# Sequence of UniProt Q9UNX4 (Q9UNX4 whole entry, looked up): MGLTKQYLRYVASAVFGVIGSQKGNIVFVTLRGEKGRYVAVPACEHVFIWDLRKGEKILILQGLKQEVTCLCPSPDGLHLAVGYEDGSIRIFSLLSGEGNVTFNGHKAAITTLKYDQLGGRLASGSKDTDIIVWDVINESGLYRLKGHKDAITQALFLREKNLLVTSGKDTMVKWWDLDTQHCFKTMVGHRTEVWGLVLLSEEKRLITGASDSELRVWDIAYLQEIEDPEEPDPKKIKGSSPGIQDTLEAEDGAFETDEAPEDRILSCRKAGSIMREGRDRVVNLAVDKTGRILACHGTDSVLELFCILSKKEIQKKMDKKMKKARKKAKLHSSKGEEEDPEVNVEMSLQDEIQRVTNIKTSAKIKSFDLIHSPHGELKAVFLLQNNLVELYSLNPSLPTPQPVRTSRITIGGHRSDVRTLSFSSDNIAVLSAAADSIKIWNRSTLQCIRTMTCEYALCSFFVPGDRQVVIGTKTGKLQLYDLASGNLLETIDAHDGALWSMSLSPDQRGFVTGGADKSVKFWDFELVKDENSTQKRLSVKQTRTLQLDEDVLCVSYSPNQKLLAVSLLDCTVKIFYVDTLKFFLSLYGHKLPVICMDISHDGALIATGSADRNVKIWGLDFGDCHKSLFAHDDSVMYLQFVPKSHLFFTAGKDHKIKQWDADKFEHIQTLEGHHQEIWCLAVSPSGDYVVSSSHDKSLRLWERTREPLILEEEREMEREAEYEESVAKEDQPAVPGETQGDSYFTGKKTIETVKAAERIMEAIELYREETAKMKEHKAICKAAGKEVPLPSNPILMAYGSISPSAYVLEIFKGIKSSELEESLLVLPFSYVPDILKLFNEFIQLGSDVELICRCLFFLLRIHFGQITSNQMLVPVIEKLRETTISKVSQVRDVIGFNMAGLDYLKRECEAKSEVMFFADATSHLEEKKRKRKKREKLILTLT
# Sequence of UniProt Q8IX07 (Q8IX07 whole entry, looked up): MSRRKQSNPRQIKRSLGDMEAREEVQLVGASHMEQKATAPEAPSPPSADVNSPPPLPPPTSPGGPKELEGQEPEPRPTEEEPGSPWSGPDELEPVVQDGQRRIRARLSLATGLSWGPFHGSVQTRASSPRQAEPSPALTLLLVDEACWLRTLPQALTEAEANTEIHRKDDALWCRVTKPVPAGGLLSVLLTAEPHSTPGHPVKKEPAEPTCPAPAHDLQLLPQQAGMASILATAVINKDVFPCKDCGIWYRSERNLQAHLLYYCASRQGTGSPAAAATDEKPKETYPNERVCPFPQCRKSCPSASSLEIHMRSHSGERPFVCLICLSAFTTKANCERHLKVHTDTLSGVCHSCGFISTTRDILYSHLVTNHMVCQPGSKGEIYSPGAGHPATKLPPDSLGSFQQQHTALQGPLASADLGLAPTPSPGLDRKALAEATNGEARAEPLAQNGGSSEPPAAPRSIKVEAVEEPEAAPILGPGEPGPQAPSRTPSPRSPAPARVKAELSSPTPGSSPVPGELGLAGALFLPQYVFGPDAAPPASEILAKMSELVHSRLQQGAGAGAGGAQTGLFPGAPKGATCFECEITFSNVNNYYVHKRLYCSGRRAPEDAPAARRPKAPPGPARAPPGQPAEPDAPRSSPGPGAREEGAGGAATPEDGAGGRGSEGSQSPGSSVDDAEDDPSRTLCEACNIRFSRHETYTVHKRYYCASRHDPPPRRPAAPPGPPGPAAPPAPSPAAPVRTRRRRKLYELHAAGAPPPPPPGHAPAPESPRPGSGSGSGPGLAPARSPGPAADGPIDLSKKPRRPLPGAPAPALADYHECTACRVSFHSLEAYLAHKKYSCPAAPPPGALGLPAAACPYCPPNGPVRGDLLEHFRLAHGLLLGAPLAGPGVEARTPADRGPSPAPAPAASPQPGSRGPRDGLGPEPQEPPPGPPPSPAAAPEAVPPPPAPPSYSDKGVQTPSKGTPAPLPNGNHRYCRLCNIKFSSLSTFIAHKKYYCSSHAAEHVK
# Sequence of UniProt Q9H269 (Q9H269 whole entry, looked up): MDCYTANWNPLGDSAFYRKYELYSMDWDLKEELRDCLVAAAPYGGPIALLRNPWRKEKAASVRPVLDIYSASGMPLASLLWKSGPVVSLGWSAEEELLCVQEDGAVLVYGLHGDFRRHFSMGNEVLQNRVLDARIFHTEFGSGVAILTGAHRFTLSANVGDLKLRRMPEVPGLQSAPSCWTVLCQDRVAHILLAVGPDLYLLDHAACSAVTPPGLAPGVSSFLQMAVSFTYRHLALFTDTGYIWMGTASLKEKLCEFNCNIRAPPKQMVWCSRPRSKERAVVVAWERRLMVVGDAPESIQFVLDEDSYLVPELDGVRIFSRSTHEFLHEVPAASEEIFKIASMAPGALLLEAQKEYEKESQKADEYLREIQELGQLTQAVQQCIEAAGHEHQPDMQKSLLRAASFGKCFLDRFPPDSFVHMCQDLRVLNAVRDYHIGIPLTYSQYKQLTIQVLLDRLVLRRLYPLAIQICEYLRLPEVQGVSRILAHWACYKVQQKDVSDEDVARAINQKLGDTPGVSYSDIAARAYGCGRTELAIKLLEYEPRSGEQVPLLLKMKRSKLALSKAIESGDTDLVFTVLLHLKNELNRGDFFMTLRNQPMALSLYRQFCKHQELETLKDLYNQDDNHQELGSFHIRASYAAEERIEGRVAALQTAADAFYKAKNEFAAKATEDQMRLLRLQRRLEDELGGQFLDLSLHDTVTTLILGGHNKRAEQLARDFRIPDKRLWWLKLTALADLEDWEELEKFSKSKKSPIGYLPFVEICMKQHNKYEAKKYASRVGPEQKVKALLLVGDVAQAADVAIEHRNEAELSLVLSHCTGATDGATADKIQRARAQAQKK
# Sequence of UniProt Q8TAA9 (Q8TAA9 whole entry, looked up): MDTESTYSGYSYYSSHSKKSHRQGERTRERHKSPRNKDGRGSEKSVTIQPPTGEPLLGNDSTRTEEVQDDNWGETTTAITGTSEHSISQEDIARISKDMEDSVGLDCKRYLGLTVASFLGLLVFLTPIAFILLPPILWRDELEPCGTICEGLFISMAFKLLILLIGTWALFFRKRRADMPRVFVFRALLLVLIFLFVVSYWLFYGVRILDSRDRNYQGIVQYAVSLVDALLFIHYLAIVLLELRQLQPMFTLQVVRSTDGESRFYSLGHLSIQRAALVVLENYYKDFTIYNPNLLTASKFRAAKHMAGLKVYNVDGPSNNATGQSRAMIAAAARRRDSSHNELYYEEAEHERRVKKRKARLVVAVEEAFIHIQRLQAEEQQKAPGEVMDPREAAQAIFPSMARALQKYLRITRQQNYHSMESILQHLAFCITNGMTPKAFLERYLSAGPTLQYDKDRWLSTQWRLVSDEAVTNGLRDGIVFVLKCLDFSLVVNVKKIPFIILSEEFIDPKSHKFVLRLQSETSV
# Sequence of UniProt Q96S55 (Q96S55 whole entry, looked up): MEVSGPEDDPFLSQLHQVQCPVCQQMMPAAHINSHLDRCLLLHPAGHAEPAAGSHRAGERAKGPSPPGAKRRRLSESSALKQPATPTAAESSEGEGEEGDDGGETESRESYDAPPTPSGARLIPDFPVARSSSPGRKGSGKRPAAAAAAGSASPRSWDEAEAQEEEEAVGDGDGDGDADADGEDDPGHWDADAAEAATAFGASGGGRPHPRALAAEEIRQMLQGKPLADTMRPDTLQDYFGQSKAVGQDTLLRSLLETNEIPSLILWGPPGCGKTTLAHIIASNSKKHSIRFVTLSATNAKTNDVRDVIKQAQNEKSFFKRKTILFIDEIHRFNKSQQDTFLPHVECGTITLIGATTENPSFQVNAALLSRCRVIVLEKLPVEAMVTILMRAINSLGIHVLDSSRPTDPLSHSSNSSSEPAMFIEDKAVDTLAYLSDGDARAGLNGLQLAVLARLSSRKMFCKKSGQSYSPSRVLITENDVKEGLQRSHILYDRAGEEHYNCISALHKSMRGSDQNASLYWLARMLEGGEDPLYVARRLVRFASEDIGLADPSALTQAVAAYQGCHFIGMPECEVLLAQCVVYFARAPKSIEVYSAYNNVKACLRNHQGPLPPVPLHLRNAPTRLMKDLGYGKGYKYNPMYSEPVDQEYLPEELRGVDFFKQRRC
# Sequence of UniProt Q9NZ43 (Q9NZ43 whole entry, looked up): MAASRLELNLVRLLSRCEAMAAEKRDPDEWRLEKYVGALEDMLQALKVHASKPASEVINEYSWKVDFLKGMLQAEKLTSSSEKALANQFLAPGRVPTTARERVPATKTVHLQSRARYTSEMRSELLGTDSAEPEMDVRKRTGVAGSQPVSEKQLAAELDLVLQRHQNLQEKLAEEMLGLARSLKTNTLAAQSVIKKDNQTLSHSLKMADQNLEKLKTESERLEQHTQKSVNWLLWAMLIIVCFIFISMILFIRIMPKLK
# Sequence of UniProt P04004 (P04004 whole entry, looked up): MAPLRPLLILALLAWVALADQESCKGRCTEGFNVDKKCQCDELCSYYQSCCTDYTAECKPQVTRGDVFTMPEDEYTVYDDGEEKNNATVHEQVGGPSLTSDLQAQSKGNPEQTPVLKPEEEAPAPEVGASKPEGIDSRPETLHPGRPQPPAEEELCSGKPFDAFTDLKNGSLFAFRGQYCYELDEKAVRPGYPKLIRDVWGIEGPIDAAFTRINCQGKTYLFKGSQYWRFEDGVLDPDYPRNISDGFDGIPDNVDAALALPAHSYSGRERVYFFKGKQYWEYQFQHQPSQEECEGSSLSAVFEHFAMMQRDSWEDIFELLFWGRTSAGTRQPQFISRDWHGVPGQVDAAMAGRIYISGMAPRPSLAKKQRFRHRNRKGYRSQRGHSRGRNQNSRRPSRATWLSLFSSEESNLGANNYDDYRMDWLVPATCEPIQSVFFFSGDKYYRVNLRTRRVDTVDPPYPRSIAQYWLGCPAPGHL
Target,log2 fold change (erlotinib),log2 fold change [1],log2 fold change [2],log2 fold change [3],log2 fold change [4],log2 fold change [5],log2 fold change [6],log2 fold change [7],log2 fold change [8],log2 fold change (IRAK-1-4 Inhibitor I),log2 fold change (ibrutinib),log2 fold change [9],log2 fold change (ralimetinib),log2 fold change [10],log2 fold change [11],log2 fold change [12],log2 fold change [13],log2 fold change [14],log2 fold change [15],log2 fold change [16]
ZMYND8 isoform 19 (UniProt Q9ULU4),-0.012,-0.058,0.023,0.011,-0.037,0.024,-0.077,-0.021,0.018,-0.025,0.111,-0.02,0.047,0.007,0.002,0.007,0.027,0.02,0.011,0.037
VPS16 (UniProt Q9H269),0.059,0.026,0.048,0.024,-0.03,0.048,-0.075,0.03,0.023,0.025,0.009,0.017,-0.012,-0.038,-0.014,-0.015,-0.029,0.019,0.031,0
YME1L1 (UniProt Q96TA2),0.018,-0.136,-0.029,0.026,0.053,0,0.011,-0.006,0.041,0.033,-0.04,-0.008,-0.006,-0.043,0,-0.04,0.003,0.005,0.054,-0.087
VPS41 (UniProt P49754),0.032,0.073,-0.029,0.062,-0.003,0.036,-0.033,-0.025,0.049,-0.008,-0.019,0.007,0.015,0.016,0.003,0.024,0.014,0.005,0.047,0.013
VANGL1 (UniProt Q8TAA9),0,-0.043,-0.088,0.022,-0.149,-0.377,-0.01,-0.072,0.004,0.182,0.08,-0.041,-0.317 (active),0.183,0.037,0.007,-0.109,-0.062,-0.066,0.007
WRNIP1 (UniProt Q96S55),0.019,-0.128,-0.014,-0.024,-0.005,0.003,-0.064,0.028,0.023,-0.05,0.025,0.026,0.051,0.026,0.001,0.045,0.013,-0.023,-0.003,-0.023
USE1 (UniProt Q9NZ43),0.019,0.31 (active),-0.026,-0.062,0,-0.038,-0.06,0.019,0.025,0.056,-0.039,-0.026,-0.095,-0.102,-0.086,0.024,-0.025,-0.007,0.007,0.027
USP10 isoform 2 (UniProt Q14694),0.022,-0.032,0.01,0.007,-0.017,0.023,-0.028,-0.033,-0.034,-0.005,-0.038,0.001,-0.019,-0.014,-0.006,-0.025,0.018,0.003,0.018,0.008
ZBTB33 (UniProt Q86T24),0,0.012,0.101,0.062,0.144,-0.025,-0.101,-0.053,0.068,-0.042,0.258,0.183,-0.058,-0.158,0.141,-0.027,0.109,0.129,0.044,0.109
ZFPM1 (UniProt Q8IX07),0.015,0.039,0.047,-0.041,0.005,-0.01,0.021,0.031,-0.01,0.077,0.004,-0.034,0.013,-0.067,0.02,0.01,0.003,0.033,0,-0.026
WRN (UniProt Q14191),-0.003,-0.048,0.005,0.006,0.057,0.011,-0.077,0.02,-0.012,-0.013,0.02,-0.008,0.021,-0.055,-0.016,0.023,0.019,-0.016,0.016,-0.048
WDR3 (UniProt Q9UNX4),-0.036,-0.013,-0.044,-0.012,0.027,-0.015,0.026,0.007,-0.04,-0.02,0,0.014,0.021,0.025,-0.033,0.015,-0.032,-0.021,-0.001,0.03
VTN (UniProt P04004),-0.065,-0.006,0.003,-0.033,0.107,-0.096,-0.129,-0.065,-0.042,0.043,-0.019,-0.007,0.01,-0.044,0.028,0.088,0.017,-0.011,0.155,-0.04
XAB2 (UniProt Q9HCS7),0.049,-0.088,-0.012,0.076,0.093,0.012,-0.041,0.071,-0.014,0.004,-0.089,-0.048,-0.002,-0.051,-0.011,0.014,-0.032,0.013,0.03,-0.024
WRB (UniProt O00258),-0.043,0.208,0.027,0.002,-0.009,-0.002,0.049,0.051,-0.064,0.101,0.045,-0.043,-0.095,-0.255,-0.024,-0.025,-0.141,0.063,-0.004,-0.024
